The record followed here is PubChem BioAssay.

SMILES strings stand for the structures.

The first assay in a line: binders from COS7 lysate, DM2A8 probe, primary screen, torsin A project, cell lysate, small-molecule microarray, fluorescence 635/667 (AID 1065). Particulars: higher = more signal, COS7 lysate expressing mutant human TOR1A.
In the case of `Cc1ccc(S[C@]2(C(=O)NCc3ccccc3)CC(=O)N(Cc3ccccc3C(F)(F)F)[C@@H]2c2ccc(CO)cc2I)cc1`, the composite z-score was -0.135.
On the same count and under the same terms, in the case of `COCCOC(=O)N1C(=O)[C@@]2(c3cc(C#CC4(O)CCCCCC4)ccc31)[C@H](C(N)=O)[C@H]1C(=O)O[C@H](c3ccccc3)[C@H](c3ccccc3)N1[C@@H]2c1ccc(OCCO)cc1` it was 1.08; in that of `OCCCc1cc[n+](Cc2cc3c(cc2Br)OCO3)cc1`, -0.226.

The next assay in a line: small molecules captured by biotinylated probe aFGF2 – biochemical, small-molecule microarray, fluorescence 635/667, stem cell growth factor project, primary screen (AID 1067).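 Also: measures binding of biotinylated aFGF2 protein to printed compounds on slides; z-score merges feature fluorescence and signal-to-noise across triplicate slides.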 Particulars: higher = more signal.
With `CC(C)c1ccc(NN2C(C(O)C3CCCCC3)C=CC3C(=O)N(c4ccccc4)C(=O)C32)cc1` (centres undefined), the composite z-score turned out to be 0.224.
As for `COc1ccc(C(=O)Nc2ccc(CN3C(=O)[C@]4(O[C@H](CC(=O)N(CCO)Cc5ccccc5)[C@@H]([Si](C)(C)c5ccc(OC)cc5)[C@@H]4C)c4ccccc43)cc2)cc1`, the composite z-score was -0.0858.
On to `CCOC(=O)C=C1C[C@@H](c2cccc([N+](=O)[O-])c2)O[C@@H](c2cccc([N+](=O)[O-])c2)O1`, for which the composite z-score was found to be 0.429.
In turn, `CC[C@@H]1C=C(C(=O)O)[C@H](c2cccc(Cl)c2)N1S(=O)(=O)c1ccc(C)cc1` displayed a composite z-score of 0.0263.
For `C=CCOC(=O)[C@H]1[C@@H]2C(=O)O[C@@H](c3ccccc3)[C@@H](c3ccccc3)N2[C@@H](c2ccc(OCCOC(=O)[C@@H]3C[C@@H]4C(=O)N[C@@H](Cc5ccccc5)C(=O)N4[C@@H]3c3ccc(O)cc3)cc2)[C@]12C(=O)Nc1ccc(I)cc12`, the composite z-score was -0.0861.
`COC(=O)C1=CC(c2ccc(CO)cc2)=CC(C2CC2)N(Cc2cc3c(cc2Br)OCO3)C=C1C(=O)OC` (centres undefined) registered a composite z-score of 0.214.
Still for that read-out and setting: next, `O=C1O[C@H](c2ccccc2)[C@H](c2ccccc2)N2[C@H]1[C@@H](C(=O)O)[C@]1(C(=O)Nc3ccc(C#CC4(O)CCCCCC4)cc31)[C@H]2c1ccccc1OCCO`: 0.0322; `CCCCCCc1nc(-c2ccc(OC)nc2)c(C)c2c1[Si](C(C)C)(C(C)C)OC2`: -0.0502; `[N-]=[N+]=NCc1ccccc1[C@H]1OC(c2ccc(OCCCO)cc2)=N[C@@]1(Cc1ccccc1N=[N+]=[N-])C(=O)N1CCOCC1`: 0.156.
As to `C=CCOC(=O)[C@H]1[C@@H]2C(=O)O[C@@H](c3ccccc3)[C@@H](c3ccccc3)N2[C@@H](c2ccc(OCCOC(=O)[C@H]3C[C@H]4C(=O)NCC(=O)N4[C@H]3c3cccc(OCCO)c3)cc2)[C@]12C(=O)Nc1ccc(I)cc12`, the composite z-score was -0.045.
Still for that read-out and setting: in the case of `COCCOC(=O)N1C(=O)[C@@]2(c3cc(C#CCNC(N)=O)ccc31)[C@H](C(N)=O)[C@H]1C(=O)O[C@H](c3ccccc3)[C@H](c3ccccc3)N1[C@@H]2c1ccc(O)cc1` it was -0.0899; in that of `C=C1C(=O)C=C2CN(C(=O)c3ccccc3)[C@@](Cc3ccc(F)cc3)(C(=O)OC)[C@@H]12`, 0.25; in that of `CC(C)(C)OC(=O)N1[C@@H](C=C(Br)Br)COC1(C)C`, 0.0014.
The compound `O=C1C[C@@](C(=O)NCC(F)(F)F)(c2ccc([N+](=O)[O-])cc2)[C@@H](c2ccc(CO)cc2I)N1CC12CC3CC(CC(C3)C1)C2` returned a composite z-score of -0.106.
`Cc1cccc([C@H]2C[C@H]3C(Br)=C[C@@]2(CO)C(=O)[C@]32CO2)c1` displayed a composite z-score of -0.125.
On the same count and under the same terms, in the case of `COC(=O)C(CC#Cc1ccc2c(c1)[C@]1(C(=O)N2)[C@H](c2ccccc2OCCO)N2[C@H](c3ccccc3)[C@H](c3ccccc3)OC(=O)[C@H]2[C@@H]1C(=O)N1CCN(c2ncccn2)CC1)C(=O)OC` it was -0.0937; in that of `O=C1NC(=O)C2C1C=CC(C(O)c1ccc(F)cc1)N2Nc1ccc(Cl)cc1Cl` (centres undefined), 0.103; in that of `C=CCOC(=O)[C@@H]1[C@H]2C(=O)O[C@H](c3ccccc3)[C@H](c3ccccc3)N2[C@H](c2ccc(OCCOC(=O)[C@@H]3C[C@@H]4C(=O)N[C@@H](CC(C)C)C(=O)N4[C@@H]3c3ccc(O)cc3)cc2)[C@@]12C(=O)Nc1ccc(I)cc12`, -0.0489.
In the case of `COC(=O)c1ccc(OC)c(/C=C\CC(OC(=O)c2ccncc2)c2ccccc2)c1` (centres undefined), the composite z-score is -0.107.
Consider `COC(=O)[C@@]1(Cc2ccc(F)cc2)[C@H]2c3cc(C(=O)N4CCCC4)n(CCSCCO)c3C[C@H]2CN1C(=O)c1ccccc1`, for which the composite z-score amounted to 0.157.
For the compound `Cc1c(NC(=O)/C(C#N)=C/C=C/c2ccc([N+](=O)[O-])cc2)c(=O)n(-c2ccccc2)n1C`, the composite z-score was -0.0718.
Still for that read-out and setting: next, `COc1ccc([Si](C)(C)[C@H]2[C@H](CC(=O)N(CCO)Cc3ccccc3)O[C@@]3(C(=O)N(Cc4cccc(N5CCCCC5=O)c4)c4ccccc43)[C@@H]2C)cc1`: -0.0557; `O=C1c2ccccc2[C@@]2(Cc3ccccc3N(CC(F)(F)F)C2=O)[C@H](c2ccc(CO)cc2)N1Cc1ccccc1`: -0.124.
`CC(C)C[C@@H]1NC(=O)[C@@H]2C[C@H](C(=O)NCCCCCNC(=O)CS)[C@H](c3ccc(O)cc3)N2C1=O`: the composite z-score is -0.0986.
On the same count and under the same terms, next, `COc1ccc(C(O)C2C=CC3C(=O)N(C)C(=O)C3N2Nc2ccccc2)cc1` (centres undefined): 0.042; `Cc1ccc(S[C@]2(C(=O)NCCN3CCOCC3)CC(=O)N(C(C)C)[C@@H]2c2ccc(CO)cc2I)cc1`: -0.0805.
Turning to `COc1ccc([Si](C)(C)[C@H]2[C@H](CC(=O)N(CCO)Cc3ccccc3)O[C@@]3(C(=O)N(Cc4ccc(N5C(=O)c6cccc7cccc5c67)cc4)c4ccccc43)[C@@H]2C)cc1`, the composite z-score is -0.0249.
In turn, `COC(=O)[C@@]1(Cc2ccccc2)[C@H]2c3cc(C(=O)N(C)C)n(CCF)c3C[C@H]2CN1C(=O)c1ccccc1` showed a composite z-score of 0.181.
Take `C=CCC(OC(C)=O)[C@@H]1[C@@H](N(Cc2ccc(-c3ccccc3)cc2)C(=O)Cc2ccc(OC)cc2)c2cc(OCCCO)ccc2N1C(=O)c1ccc2ccccc2c1` (some centres undefined): the composite z-score was -0.0486.
Compound `C=C(C(=O)CC[C@@H](OC(=O)c1cccnc1)c1cccc(OCCO)c1)C(C)C` displayed a composite z-score of -0.167.
On the same count and under the same terms, in the case of `CCCC=C(CCC)[C@@H](NC(=O)c1ccc(C(=O)OC)cc1)c1ccc(C(=O)OC)cc1` it was 0.355; in that of `[N-]=[N+]=NCc1ccccc1C[C@]1(C(=O)N2CCCCC2)COC(c2ccc(OCCCO)cc2)=N1`, -0.0151.
The compound `COC(=O)[C@@]1(Cc2ccc(F)cc2)[C@H]2c3cc(C(=O)N4CCCC4)n(Cc4ccc(OC(F)(F)F)cc4)c3C[C@H]2CN1C(=O)c1ccccc1` had a composite z-score of 0.0336.
As to `Cc1ccc(S[C@]2(C(=O)NCc3ccccc3)CC(=O)N(Cc3ccccc3C(F)(F)F)[C@@H]2c2ccc(CO)cc2I)cc1`, the composite z-score is -0.106.
Compound `COCCOC(=O)N1C(=O)[C@@]2(c3cc(C#CC4(O)CCCCCC4)ccc31)[C@H](C(N)=O)[C@H]1C(=O)O[C@H](c3ccccc3)[C@H](c3ccccc3)N1[C@@H]2c1ccc(OCCO)cc1` had a composite z-score of 0.0664.
On the same count and under the same terms, next, `OCCCc1cc[n+](Cc2cc3c(cc2Br)OCO3)cc1`: -0.116.
